Results as given in PubChem BioAssay AID455 (Sanford-Burnham Center for Chemical Genomics, 2006).
Screen size: about 10,000 compounds; about 20 (0.2%) were called active. What follows is part of a selection rich in actives, with near analogues and random picks from the rest. Unmarked numbers belong to inactive results.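 How the source made its calls: active means a compound raising TNF-alpha-driven VCAM-1 surface staining, with its hit status upheld on visual or statistical review; inactive means the rest, including hits rejected on review.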

Assay: enhancers of VCAM-1 display on endothelial cells, cell-based, plate reader, pooled HUVEC, TNFa stimulus (AID 455);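 on augmentation: 0% = TNFa plus DMSO wells and 100% = a visually confirmed top hit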
Settings: HUVEC TNFa-induced VCAM-1 immunofluorescence; active compounds read high, 100% set by best visually verified hit,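 tested at 5 µM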

Compound | augmentation
Cc1cccnc1NC(=O)CCCN1C(=O)c2ccccc2C1=O | inactive
CC(=O)N1C(=O)C2(C(C#N)=C(N)Oc3cc(C)oc(=O)c32)c2ccccc21 (configuration not stated) | inactive
COc1ccc2nc(NC(=O)c3ccoc3C)sc2c1 | inactive
Cn1c(=O)cc(SCC(=O)NCc2cccnc2)c2ccccc21 | inactive
CCc1nc(N[C@@H](Cc2c[nH]c3ccccc23)C(=O)O)c2oc3ccccc3c2n1 | inactive
CCCCn1nnc(NC(=O)c2cc3ccccc3o2)n1 | inactive
COc1ccc(S(=O)(=O)NCc2ccc(C(=O)O)cc2)cc1 | inactive
CN(C)c1ccc(C=Nc2ccc(N(C)C)cc2)cc1 | inactive
Nc1nc(N2C(=O)C3CC=CCC3C2=O)nn1-c1ccccc1 (configuration not stated) | inactive
CC1/C(=N/O)C(CN(C)C)C2CC1C2(C)C (configuration not stated) | inactive
COc1ccc(S(=O)(=O)NCCCN2CCOCC2)c2ccccc12 | inactive
CCOC(=O)NC(c1ccccc1)C1CCCCC1=O (configuration not stated) | inactive
Cc1nc2cc(NC(=O)N3c4ccccc4CC3C)ccc2o1 (configuration not stated) | inactive
COc1ccc(NC(=O)c2ccco2)cc1NC(=O)c1cccs1 | inactive
Cc1csc(NC(=O)c2ccccc2C(=O)O)n1 | inactive
Cc1cccc(CCNC(=O)C2CCCN(S(=O)(=O)c3cnc[nH]3)C2)c1 (configuration not stated) | inactive
O=C(Nc1ccc2c(c1)OCO2)N1CCN(c2ncccn2)CC1 | inactive
c1ccc(Cn2nnnc2C(c2cccs2)N2CCSCC2)cc1 (configuration not stated) | inactive
COc1ccc(NC(=O)CSc2nnc(Cc3cccn3C)n2-c2ccc(F)cc2)cc1 | inactive
COc1cccc(NC(=O)CN2CCN(c3ccccc3F)CC2)c1 | inactive
Cc1ccn2cc(CCNC(=O)CC(C)(C)C)nc2c1 | inactive
O=C(CCN1C(=O)COc2ccccc21)NCCN1CCN(c2cccc(Cl)c2)CC1 | inactive
Cc1ccc(S(=O)(=O)NC(=O)c2cc(C)n(CCCn3ccnc3)c2C)cc1 | inactive

Compound | augmentation
CCn1c(=S)ccc2ccc(OC)cc21 | inactive
COc1ccc(C(=O)Nc2nc(C)c(C(=O)N(C)C)s2)cc1OC | inactive
COC(=O)c1ccc(CSc2nc(-c3ccc(OC)cc3)nc3c2c(=O)n(C)c(=O)n3C)o1 | inactive
c1ccc(CN2C3=NCCCN3c3ccccc32)cc1 | inactive
CCCc1[nH]nc2c1C(c1cccc(OC(=O)c3ccco3)c1)C(C#N)=C(N)O2 (configuration not stated) | inactive
CCCCN(CCCC)C(=O)CN(C)S(=O)(=O)c1ccc2c(c1)n(C)c(=O)c(=O)n2C | inactive
CCOc1cc(C2NC(=O)N(C)C(C)=C2C(=O)OC)cc(Br)c1O (configuration not stated) | inactive
Cc1cc2c(=O)n(CC(=O)N3CCN(c4ccccc4)CC3)cnc2s1 | inactive
COCCn1c(-c2ccc(OC)c(OC)c2)nc2ccccc21 | 100% (active)
O=C1CCCN1CCCNc1ncnc2c1[nH]c1ccc(Cl)cc12 | inactive
COc1ccc(S(=O)(=O)Nc2ccc(F)c(Cl)c2)cc1OC | 70.4% (active)
CCOc1ccccc1C(=O)NC(C)c1ccc2c(c1)OCO2 (configuration not stated) | inactive
CN(CCNC(=O)c1ccc(N2CCCC2=O)cc1)CCc1ccccc1 | inactive
CC(=O)SCCC(=O)Nc1ccccc1 | inactive
O=C(CCSc1nc(-c2ccco2)cc(C(F)(F)F)n1)NCCc1ccccc1 | inactive
CCOC(=O)C1=C(C)NC2=C(C(=O)CC(C)(C)C2)C1c1ccc(N(C)C)cc1 (configuration not stated) | inactive
O=C(Nc1ccccc1-c1nc2ccccc2o1)c1ccc2c(c1)OCCO2 | inactive
Cc1nc2cc(-n3ccc(=O)cc3)ccc2n1-c1ccccc1 | inactive
CN(C)c1ccc(/C=C/c2ccncc2)cc1 | 42.9% (active)
Cc1ccc(NC(=O)CSc2nnc(NC(=O)CN3CCOCC3)s2)cc1 | inactive
CN(C)c1ccc(CNn2cnnc2)cc1 | inactive
CCCCNC(=O)Cn1c(=O)n(C)c2ccccc21 | inactive
Cc1cc(NC(=O)CCCN2C(=O)c3cccnc3C2=O)no1 | 50.9% (active)

Compound | augmentation
CCN(CC)CCCNS(=O)(=O)c1ccc(OC)cc1 | inactive
CCC(=O)N1CCc2cc(S(=O)(=O)CCC(=O)Nc3nc(C)cs3)ccc21 | inactive
Cc1cc(C)n(-c2nc3sc4c(c3c3nnc(SCC(N)=O)n23)CC(C)(C)OC4)n1 | inactive
CCC(=O)N1CCc2cc(S(=O)(=O)CCC(=O)Nc3c(C)n(C)n(-c4ccccc4)c3=O)ccc21 | 70.3% (active)
O=C(CNC(=O)c1cccs1)NCCN1CCN(c2ccccc2F)CC1 | inactive
CCOc1ccc(OCC)c(NC(=O)CCCN2C(=O)c3cccnc3C2=O)c1 | inactive
CCc1cc2ccc(C)cc2nc1SCC(=O)N1CCN(C(=O)c2ccco2)CC1 | inactive
CCOc1ccccc1N1C(=O)CC(Sc2ncccc2C(=O)O)C1=O (configuration not stated) | inactive
C=CCSc1n[nH]c(-c2ccc(OC)cc2)n1 | inactive
O=C(Cn1c(NCCO)nc2ccccc21)c1ccccc1 | inactive
O=C(c1ccc(S(=O)(=O)N2CCOCC2)cc1)N(c1ccc(F)cc1)C1C=CS(=O)(=O)C1 (configuration not stated) | inactive
O=C(CSc1nnc2ccccn12)NCCN1C(=O)CSC1=O | inactive
COc1cc2c(cc1OC)-c1cc(OCc3cccnc3)nc(=O)n1CC2 | inactive
O=C(OC1CCOC1=O)c1ccc2ccccc2n1 (configuration not stated) | inactive
O=c1oc2c3c4c(cc2s1)CCCN4CCC3 | inactive
COc1ccc(-c2noc(CN3CCC(Cc4ccccc4)CC3)n2)cc1 | 30.2%
Cc1noc(C)c1COc1cccc(C(=O)Oc2ccc3c(c2)OCO3)c1 | inactive
COc1cc(NC(=O)C2CCCN2S(=O)(=O)c2cccc3cccnc23)cc(OC)c1OC (configuration not stated) | inactive
O=C1CCCN1Cc1ncnn1-c1ccccc1 | inactive
COc1ccccc1C(O)P(=O)(OC(C)C)c1ccc(N(C)C)cc1 (configuration not stated) | inactive
COc1ccc(CN2C(=O)c3ccccc3C2C(=O)NC2CCCC2)c(OC)c1 (configuration not stated) | inactive
CCOc1ccc(NC(=O)CCN2CCN(c3ccccc3)CC2)cc1 | inactive
CCOC(=O)c1[nH]c(C)c(C(=O)Nc2ccc(Cl)cc2)c1C | inactive

Compound | augmentation
COc1cccc(NC(=O)N(CCCN2CCOCC2)C(C)c2cc3cccc(OC)c3o2)c1 (configuration not stated) | inactive
COC(=O)C1C2C=CC3(CN(CC4CCCO4)C(=O)C13)O2 (configuration not stated) | inactive
COC(=O)c1ccc(Cl)c(NC(C)=O)c1 | 82.8% (active)
O=c1c2[nH]c3ccccc3c2ncn1CCCn1ccnc1 | inactive
Cc1ccc(CN2C(=O)CCC2C(=O)NCC2CCCO2)cc1 (configuration not stated) | inactive
CCOC(=O)c1ccccc1NC(=O)CSc1nc2c(c(=O)n(C)c(=O)n2C)n1C | inactive
O=C(CSc1nnc(-c2ccccc2)o1)N1CCc2ccccc2C1 | inactive
CCOc1ccccc1N1CC(O)=C(c2nc3ccccc3s2)C1=N | inactive
c1ccc2c3nnc4n(c-3nc2c1)CCCS4 | inactive
CCCC(=O)NCCc1cc2c(C)ccc(C)c2[nH]c1=O | inactive
C=CCn1c(=O)[nH]c2cc(C(=O)N3CCN(c4cc(C)ccc4C)CC3)ccc2c1=O | inactive
N#CCCNCC1(c2ccccc2)CCCC1 | inactive
CC(C)n1nc(C(=O)Nc2nc3ccc(S(C)(=O)=O)cc3s2)c2ccccc2c1=O | inactive
COc1ccc(C(=O)N2CCCc3ccccc32)cc1 | inactive
COc1ccc(-c2noc(C3CCCN(C(=O)CCc4ccccc4)C3)n2)cc1 (configuration not stated) | inactive
Cc1ccc(O)c(-c2cc3ccccc3[nH]2)c1 | inactive
CC(=O)c1cccc(NC(=O)N2C3CCC2CC(O)(c2cccnc2)C3)c1 (configuration not stated) | inactive
CCOC(=O)C1C2C=CC3(CN(Cc4ccco4)C(=O)C13)O2 (configuration not stated) | inactive
CCN(CC)c1ccc2cc(NC(=O)CCC(=O)O)c(=O)oc2c1 | inactive
COc1ccc(S(=O)(=O)Nc2ccc(S(=O)(=O)N3CCCCC3)cc2)cc1OC | inactive
CCC(=O)N1CCc2cc(S(=O)(=O)CCC(=O)Nc3ccc(C)c(F)c3)ccc21 | inactive
O=c1c2cn[nH]c2nc(SCc2ccc3c(c2)OCCO3)n1-c1ccccc1 | inactive
CC(=O)c1ccccc1Oc1nc(CN2CCOCC2)nc2scc(-c3cccs3)c12 | inactive

Compound | augmentation
O=C(CSc1nnc2scc(-c3ccccc3)n12)N1CCN(Cc2ccccc2)CC1 | inactive
CCCCSc1nnc([C@H](C)NC(=O)OC(C)(C)C)o1 | inactive
O=C(CSc1nnnn1-c1ccccc1)Nc1ccc(Cl)cc1 | inactive
CCOC(=O)N1CCN(C(=O)COc2ccc(Br)cc2Cl)CC1 | 61.2%
Cc1ccc2[nH]c(=O)c(C(c3nnnn3CCc3ccccc3)N3CCOCC3)cc2c1 (configuration not stated) | inactive
O=C(C1CC1)N1CCc2cc(Br)cc(S(=O)(=O)N3CCOCC3)c21 | inactive
O=c1cc(NCc2ccccc2)nc2n1CCCS2 | inactive
O=C(CN1CCN(Cc2ccc(F)cc2Cl)C1=O)NCCCN1CCOCC1 | inactive
CC(C)(C)c1ccc(OCC(=O)O)cc1 | inactive
O=C(NC1CCCCCC1)c1cc(S(=O)(=O)N2CCC3(CC2)OCCO3)ccc1F | inactive
CC(=O)Nc1ccc(Cl)cc1C(=O)O | inactive
CCN1CCN(c2nc(C)nc3c2sc(=S)n3C)CC1 | inactive
O=C(O)CCC(=O)c1c[nH]c2ccccc12 | inactive
COc1cc(NC(=O)CN(c2cc(C)cc(C)c2)S(=O)(=O)c2c(C)noc2C)cc(OC)c1 | inactive
COc1ccccc1CN1CC(C(=O)N2CCN(c3ccc(F)cc3)CC2)CC1=O (configuration not stated) | inactive
COc1ccccc1C1CC(c2ccc(C)cc2)Nc2ncnn21 (configuration not stated) | inactive
CCN(CC)c1ccc2c(C)c(-c3ccc(N)cc3)c(=O)oc2c1 | inactive
Cc1nn(-c2ccccc2)c2c1C(c1c(C)[nH]c(C#N)c1C)C(C#N)=C(N)O2 (configuration not stated) | inactive
COC(=O)Cc1cc(=O)[nH]c(Nc2nc3ccccc3o2)n1 | inactive
COc1cccc(-n2c(C)nc3c(cnn3-c3ccc(Cl)cc3)c2=O)c1 | inactive
